The record followed here is PubChem BioAssay (Tox21).

Assay [1] in a line: A CellTox Green Cytotoxicity Assay to monitor cytotoxicity in HEK293 cells - 32 hour (AID 1224881). Also: nearly all actives have a fitted effect of over 40% in size. Also: potency is read from the fitted curve at half-maximal effect. The procedure, abridged: (§1)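 Homogeneous no-lysis format: HEK293 cell suspension mixed with CellTox Green reagent, seeded, incubated 5 h at 37 C/5% CO2, then dosed by pintool with compound in DMSO.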
Assay [2] is described as follows: A CellTox Green Cytotoxicity Assay to monitor cytotoxicity in HepG2 cells - 0 hour (AID 1224882). Also: nearly all actives have a fitted effect of over 35% in size. The procedure, abridged:
(§2)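 Fluorescent DNA-binding dye, 600 HepG2 cells/well, 5 h preincubation then compound in DMSO; same plates read at 0–40 h, 37 C.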

Assay [3] is described as follows: A CellTox Green Cytotoxicity Assay to monitor cytotoxicity in HepG2 cells - 32 hour (AID 1224883). Also: nearly all actives have a fitted effect of over 50% in size. Also: potency is read from the fitted curve at half-maximal effect. The method, boiled down:
as §2

Assay [4] in a line: A CellTox Green Cytotoxicity Assay to monitor cytotoxicity in HEK293 cells - 8 hour (AID 1224884). Also: nearly all actives have a fitted effect of over 35% in size. Also: potency is read from the fitted curve at half-maximal effect. The procedure, abridged:
as §1

Assay [5] in a line: qHTS RealTime-Glo MT Cell Viability Assay in HepG2 cells - 16 hour (AID 1224885). Also: nearly all actives have a fitted effect of over 50% in size. Also: potency is read from the fitted curve at half-maximal effect. The procedure, abridged: (§3)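 Cells + NanoLuc/prosubstrate dispensed (600 cells/well) → 5 h at 37 C/5% CO2 → compounds in DMSO transferred → 40 h incubation at 37 C, luminescence read at 0, 8, 16, 24, 32, 40 h.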
(In qHTS, concentration-response curves come from the screen itself.)

Assay [6] can be described thus: qHTS RealTime-Glo MT Cell Viability Assay in HEK293 cells - 24 hour (AID 1224886). Also: nearly all actives have a fitted effect of over 50% in size. Also: potency is read from the fitted curve at half-maximal effect. The method, boiled down:
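Tox21 10K qHTS, HEK293, 600 cells/well, RealTime-Glo reagent co-dispensed with cells; 5 h preincubation, compound by pintool, 37 C, luminescence at 0–40 h.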

Assay [7] is described as follows: qHTS RealTime-Glo MT Cell Viability Assay in HEK293 cells - 8 hour (AID 1224887). Also: nearly all actives have a fitted effect of over 50% in size. Also: potency is read from the fitted curve at half-maximal effect. The method, boiled down:
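Measured as luminescence from the same continuously cultured HEK293 wells at successive time points (0, 8, 16, 24, 32, 40 h) after compound addition. Reagent present from seeding; dosing at 5 h; incubation 37 C.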

The nature of assay [8]: A CellTox Green Cytotoxicity Assay to monitor cytotoxicity in HEK293 cells - 16 hour (AID 1224888). Also: nearly all actives have a fitted effect of over 35% in size. The procedure, abridged: as §1
Assay [9] in a line: qHTS RealTime-Glo MT Cell Viability Assay in HepG2 cells - 0 hour (AID 1224889). Also: nearly all actives have a fitted effect of over 50% in size. Also: potency is read from the fitted curve at half-maximal effect. The procedure, abridged:
as §3

Assay [10] is described as follows: A CellTox Green Cytotoxicity Assay to monitor cytotoxicity in HepG2 cells - 8 hour (AID 1224890). Also: nearly all actives have a fitted effect of over 45% in size. The method, boiled down:
as §2

The nature of assay [11]: qHTS assay to identify small molecule antagonists of the estrogen receptor alpha (ER-alpha) signaling pathway using the BG1 cell line in the presence of 0.1 nM 17-beta-estradiol - cell viability counter screen (AID 1259241). Also: nearly all actives have a fitted effect of over 40% in size. Also: potency is read from the fitted curve at half-maximal effect. The procedure, abridged: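 Cytotoxicity counter-screen: live-cell protease activity measured by fluorescence (30 min reagent step) in the same wells. Cells were VM7Luc4E2 with endogenous ER-alpha and ERE-driven luciferase, treated 22 hr at 37C alongside 0.1 nM 17beta-estradiol final.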

Assay [12] can be described thus: qHTS assay to identify small molecule antagonists of the androgen receptor (AR) signaling pathway using the MDA cell line in the presence of 0.5 nM R1881 - cell viability counter screen (AID 1259242). Also: nearly all actives have a fitted effect of over 45% in size. Also: potency is read from the fitted curve at half-maximal effect. The method, boiled down:
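Human breast carcinoma MDA-kb2 cells, cultured without CO2, receive compounds alongside 0.5 nM (final) R1881 agonist. After 16 hr at 37C, viability is taken as live-cell protease signal.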

Assay [13] in a line: qHTS assay to identify small molecule phospholipidosis (PLD) inducers (AID 1259344; active = well fitted curve in the direction sought with a large enough effect; an effect the other way counts as inactive or inconclusive). The method, boiled down:
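Cells (HepG2, 900 per well) attach for 4 h, receive LipidTOX Red and compound together, incubate 24 h at 37 C, are fixed 30 min with paraformaldehyde/Hoechst, then imaged at one site per well.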

Assay [14] can be described thus: qHTS assay to identify small molecule HDAC inhibitors (AID 1259364). Also: potency is read from the fitted curve at half-maximal effect.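 Also: wild-type HCT-116 cells with endogenous class I/II HDAC activity; nearly all actives have a fitted effect of over 45% in size.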 The method, boiled down: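 After a 2 hr compound incubation (37C, 5% CO2), HCT-116 cells seeded at 1,500/well the day before received HDAC-Glo reagent; signal read as luminescence after 30 min at room temperature.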
Assay [15] in a line: qHTS assay to identify small molecule HDAC inhibitors - cell viability counter screen (AID 1259365). The method, boiled down: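 CellTiter-Glo luminescence (30 min, room temperature) reported viability after a 2 h compound exposure at 37 C. Cells: wild-type HCT-116, 1,500 per well, seeded the night before.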
A short description of assay [16]: qHTS assay to identify small molecule agonists of the sonic hedgehog signaling (Shh) pathway - cell viability counter screen (AID 1259366). Also: nearly all actives have a fitted effect of over 50% in size. Also: potency is read from the fitted curve at half-maximal effect. The procedure, abridged:
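Cytotoxicity counter screen: CellTiter-Fluor reagent added after 23 h compound exposure, then 1 h at 37C and fluorescence read. Cells were 3T3 Gli1-Luc, seeded 2,000 per well and dosed 4 h post-plating.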

Assay [17] in a line: qHTS assay to identify small molecule antagonists of the sonic hedgehog signaling (Shh) pathway - cell viability counter screen (AID 1259367). Also: nearly all actives have a fitted effect of over 55% in size. Also: potency is read from the fitted curve at half-maximal effect. The method, boiled down:
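Cytotoxicity was assessed in parallel with Shh reporter activity by measuring live-cell protease fluorescence (CellTiter-Fluor) in NIH/3T3 cells stably carrying Gli1-Luc, treated with compound under conditioned medium stimulation for 23 hr plus 1 hr reagent incubation.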

A short description of assay [18]: qHTS assay to identify small molecule agonists of the sonic hedgehog signaling (Shh) pathway (AID 1259368; calls by dose curve;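 also: NIH/3T3-derived 3T3Gli1-Luc cells carrying a stable Gli1-driven firefly luciferase reporter; series mostly up to about 92 µM; nearly all actives have a fitted effect of over 15% in size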). The method, boiled down: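 Stable NIH/3T3 Gli1-Luc reporter clone; 24 hr cpd exposure after a 4 hr settling period; luminescence endpoint.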
Assay [19] is described as follows: qHTS assay to identify small molecule antagonists of the sonic hedgehog signaling (Shh) pathway (AID 1259369; calls by dose curve; also: nearly all actives have a fitted effect of over 45% in size; also: potency is read from the fitted curve at half-maximal effect). The procedure, abridged:
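Gli1 transcriptional reporter (firefly Luc) in NIH/3T3 background, conditioned-medium activated. 24hr exposure, luminescence endpoint.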

Assay [20] concerns the target Estrogen receptor (Homo sapiens) (UniProt P03372). Put plainly: qHTS assay to identify small molecule antagonists of the estrogen receptor alpha (ER-alpha) signaling pathway using the BG1 cell line in the presence of 0.1 nM 17-beta-estradiol (AID 1259244). Also: nearly all actives have a fitted effect of over 50% in size. The method, boiled down:
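Seeding of stripped-serum-adapted VM7Luc4E2 cells, 24 h attachment, compound transfer, then 0.1 nM final 17beta-estradiol; after 22 h incubation, ONE-Glo reagent and luminescence reading.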

Values joined by “and” are separate entries in the source; they are usually repeats but may differ in a detail not shown here. Identical values can stand only once. Records with an inconclusive call do not appear. Some structures have more than one record in an assay (separate samples or runs), and their calls can disagree. Active and inactive are the calls of the source. Unless noted, calls follow the shape of the dose curve; as a rule, active = well fitted curve in the direction sought with a large enough effect in the repeat runs; inconclusive = weak or mixed curves; inactive = no such curve, though single readings can be large; an effect the other way counts as inactive or inconclusive.

Sequence of Estrogen receptor (Homo sapiens) (P03372 whole entry, looked up): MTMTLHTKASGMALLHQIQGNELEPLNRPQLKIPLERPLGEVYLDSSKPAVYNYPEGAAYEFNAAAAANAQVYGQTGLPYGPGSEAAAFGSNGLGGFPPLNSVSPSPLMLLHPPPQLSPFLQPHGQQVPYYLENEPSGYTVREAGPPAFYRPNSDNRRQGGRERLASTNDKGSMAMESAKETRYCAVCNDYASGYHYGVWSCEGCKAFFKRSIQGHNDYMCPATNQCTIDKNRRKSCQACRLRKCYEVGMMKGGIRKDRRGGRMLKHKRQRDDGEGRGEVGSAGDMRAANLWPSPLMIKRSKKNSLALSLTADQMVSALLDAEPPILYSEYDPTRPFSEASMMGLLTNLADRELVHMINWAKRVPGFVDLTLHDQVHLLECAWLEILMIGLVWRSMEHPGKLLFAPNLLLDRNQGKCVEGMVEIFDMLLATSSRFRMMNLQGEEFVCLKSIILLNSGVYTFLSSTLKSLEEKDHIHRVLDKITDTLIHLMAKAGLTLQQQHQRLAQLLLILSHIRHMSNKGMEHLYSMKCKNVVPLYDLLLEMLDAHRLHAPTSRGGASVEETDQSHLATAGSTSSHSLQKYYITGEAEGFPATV

Take `C=C(C)[C@H]1Cc2c(ccc3c2O[C@@H]2COc4cc(OC)c(OC)cc4[C@@H]2C3=O)O1`: the Potency result in assay [1], in assay [2], in [4], in [8], in assay [9] and in assay [10] was “inactive” each time. Further, the Potency entry in assay [14] and in assay [18] was “inactive” each time. Moreover, the Potency was 27.9 µM (active) and 24.5 µM (active) in [3]; 31.3 µM (active) and 27.5 µM (active) in [5]; 62.5 nM (active) and 12.3 nM (active) and 47.7 nM (active) in assay [6]; 249 nM (active) and 219 nM (active) and 60.1 nM (active) in [7]; 0.0486 µM (active) in [11]; 78 nM (active) and 54.5 nM (active) and 106 nM (active) in [12]. For the same compound, the Potency is 24.7 µM (active) and inactive in assay [16]; 22 µM (active) and 6.11 µM (active) in assay [17]; 19.6 nM (active) and 5.45 µM (active) and inactive in assay [19]. The call in assay [13] and in assay [15] was inactive.

Take `COP(=S)(OC)Oc1cc(Cl)c(Cl)cc1Cl`: the Potency entry in [1], in assay [2], in assay [3], in [4], in assay [5] and in [6] was “inactive” each time. For the same compound, the Potency entry in [7], in assay [8], in assay [9], in assay [10], in assay [11] and in assay [20] was “inactive” in each case. For the same compound, the Potency entry in [14], in [16], in assay [17], in [18] and in [19] was “inactive” each time. In addition, the call in [13] and in assay [15] was inactive.

With `CCN(N=O)C(N)=O`, the Potency entry in [1], in assay [2], in [3], in assay [4], in assay [5] and in assay [6] was “inactive” in each case. In addition, the Potency entry in [7], in assay [8], in [9], in [10], in assay [11] and in [20] was “inactive” each time. The Potency result in assay [14], in assay [16], in assay [17], in assay [18] and in assay [19] was “inactive” each time. Further, the compound was called inactive in assay [15].

As for `COP(=O)(OC)OC`, the Potency result in assay [1], in [2], in [5], in [6], in assay [7] and in assay [8] was “inactive” each time. The Potency result in [9], in [10], in assay [11], in assay [12], in assay [20] and in assay [16] was “inactive” throughout. For the same compound, the Potency entry in assay [17], in assay [18] and in [19] was “inactive” throughout. Further, the Potency was 24.7 µM (active) and inactive in [3]; 39.2 µM (active) and inactive in assay [4]. The result in assay [15] was inactive.

As for `CCC(CC)Nc1c([N+](=O)[O-])cc(C)c(C)c1[N+](=O)[O-]`, the Potency entry in assay [1], in assay [2], in assay [3], in [4], in assay [5] and in [6] was “inactive” throughout. Moreover, the Potency result in [7], in [8], in [9], in [10], in [11] and in [12] was “inactive” each time. For the same compound, the Potency result in [16], in assay [17], in assay [18] and in [19] was “inactive” throughout. In assay [15], the call was inactive.

Regarding `Nn1cnnc1`, the Potency entry in assay [1], in [2], in [3], in assay [4], in [5] and in assay [6] was “inactive” throughout. Besides, the Potency result in [7], in assay [8], in assay [9], in [10], in [11] and in [12] was “inactive” throughout. The Potency entry in [20], in assay [14], in assay [16], in [17], in [18] and in [19] was “inactive” in each case. The compound was classed as inactive in [15].

As for `c1ccc(NNc2ccccc2)cc1`, the Potency in assay [1] was 24.5 µM (active); in assay [9], “inactive and 43.6 µM (active)”; in assay [14] it was 15.4 µM (active). Also, the Potency result in assay [2], in assay [3], in assay [4], in [5], in assay [6] and in assay [7] was “inactive” each time. Also, the Potency result in assay [8], in assay [10], in assay [11], in [12], in assay [16] and in assay [17] was “inactive” each time. Also, the Potency entry in [18] and in assay [19] was “inactive” throughout. The compound was classed as inactive in assay [15].
